# Reference: publication PMC4336329 (PLoS ONE, 2015)
# About 14,000 (4.5%) of roughly 310,000 compounds showed an effect of 50% or more. Effects have a minus sign here. Only a selection was taken, and strong results are over-represented in it overall.
# Target: human ether-à-go-go-related gene (hERG) potassium channel (human, UniProt Q12809)
# Assay: primary screen, population patch clamp on CHO cells stably expressing hERG; higher = less effect of the substance
# 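Further: peak tail current of the secondary pulse compared with the same well before compound.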
# human ether-à-go-go-related gene (hERG) potassium channel, sequence (Q12809 whole entry, looked up): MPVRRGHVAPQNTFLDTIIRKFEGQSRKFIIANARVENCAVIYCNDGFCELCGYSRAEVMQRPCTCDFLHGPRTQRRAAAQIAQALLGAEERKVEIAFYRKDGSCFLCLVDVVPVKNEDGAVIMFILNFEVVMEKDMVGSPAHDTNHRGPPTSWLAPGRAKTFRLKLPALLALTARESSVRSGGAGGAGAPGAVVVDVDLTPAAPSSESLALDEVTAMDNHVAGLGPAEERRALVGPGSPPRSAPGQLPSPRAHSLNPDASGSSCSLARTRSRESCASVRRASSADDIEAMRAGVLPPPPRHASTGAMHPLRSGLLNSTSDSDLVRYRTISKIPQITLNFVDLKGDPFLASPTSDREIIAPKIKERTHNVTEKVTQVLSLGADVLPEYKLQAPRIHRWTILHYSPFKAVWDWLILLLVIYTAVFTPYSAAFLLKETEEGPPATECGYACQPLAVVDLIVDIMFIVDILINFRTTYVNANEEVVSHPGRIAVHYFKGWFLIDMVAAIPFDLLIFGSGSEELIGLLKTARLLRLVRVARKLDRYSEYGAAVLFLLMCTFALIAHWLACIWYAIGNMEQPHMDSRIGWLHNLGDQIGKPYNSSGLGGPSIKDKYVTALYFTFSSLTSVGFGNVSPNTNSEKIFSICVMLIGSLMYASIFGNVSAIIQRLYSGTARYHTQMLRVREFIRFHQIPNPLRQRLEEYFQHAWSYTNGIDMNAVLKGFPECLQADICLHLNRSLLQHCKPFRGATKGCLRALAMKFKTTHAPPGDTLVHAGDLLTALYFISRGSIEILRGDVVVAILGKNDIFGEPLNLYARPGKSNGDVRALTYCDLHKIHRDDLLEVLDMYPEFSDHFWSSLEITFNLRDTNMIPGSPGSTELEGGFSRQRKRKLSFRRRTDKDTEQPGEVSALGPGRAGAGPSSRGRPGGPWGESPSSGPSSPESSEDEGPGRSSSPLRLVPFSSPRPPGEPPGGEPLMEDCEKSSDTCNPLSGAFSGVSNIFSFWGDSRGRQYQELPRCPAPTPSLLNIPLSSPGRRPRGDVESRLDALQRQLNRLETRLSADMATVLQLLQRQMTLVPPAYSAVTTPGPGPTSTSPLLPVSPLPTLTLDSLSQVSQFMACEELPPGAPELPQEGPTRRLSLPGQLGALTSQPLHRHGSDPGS
row,SMILES,"hERG current change (%, negative = inhibition) at 10uM [%]"
1,CCSc1nc2cc(OC)c(OC)cc2c(=O)n1CC,-2.16
2,Cc1ccc(/C=N/NC(=O)CN2CCN(Cc3ccccc3)CC2)o1,-11.7
3,Clc1ccc(-c2cnc3ccccc3n2)cc1,9.07
4,COc1ccc([C@H]2CC(=O)C=C(c3cccc(C(F)(F)F)c3)C2)cc1,-14.4
5,O=C(c1ccc(Cl)c(S(=O)(=O)N2CCCC2)c1)N1CCCC(C(F)(F)F)C1 (stereo not drawn),-18.1
6,CCOC(=O)C1(CCOC)CCN(C(C)CCc2ccc(OC)cc2)CC1 (stereo not drawn),-71.1
7,O=C(Nc1ccc2[nH]c(=O)[nH]c2c1)C(F)(F)F,14.9
8,COc1cccc(=O)c2c(C)n(-c3ccc(C(=O)O)cc3)c(C)c12,6.33
9,COc1cccc(OCCCN2CCCCCC2)c1.O=C(O)C(=O)O,-37.8
10,Cn1c(SCC(=O)OC2CCCCC2)nnc1-c1ccco1,0.11
11,N#Cc1cc([N+](=O)[O-])cnc1N(CCO)CCO,-1.1
12,COc1cc2c(c(OC)c1OC)-c1c(cc3c(c1OC)OCO3)C1OC2[C@@H](C)[C@H]1C (stereo partly drawn),-4.76
13,COc1ccc(-n2c(Cc3cccn3C)nnc2SCC(=O)NCc2ccco2)cc1,-12.9
14,O=C(NCc1cc([N+](=O)[O-])ccc1O)c1cccc(NS(=O)(=O)c2ccccc2)c1,18.3
15,COc1ccc(CN2CCN(CCCCOc3ccc(Cl)cc3)CC2)c(OC)c1OC.O=C(O)C(=O)O,-74.4
16,CCOC(=O)/C(C#N)=C/c1cccn1-c1ccc(Cl)cc1,2.73
17,CCCCc1cc(=O)oc2c(CN(C)C)c(O)c(Cl)cc12,-1.34
18,CN1CCC(OC(=O)COc2ccc(C(C)(C)C)cc2)CC1.Cl,-28.7
19,Cc1cccc(-c2nc3ccccc3c(=O)n2NC(=O)c2ccc([N+](=O)[O-])c(C)c2)c1,14.5
20,COc1ccc(C(=O)NNC(=O)CN2CCC(n3nnc4cc(F)ccc43)CC2)cc1,-18.4
21,CC(C)c1nnc(NC(=O)c2ccc(S(=O)(=O)N3CCOCC3)cc2)s1,6.52
22,CC(C)C1=C2OC(N)=C(C#N)C(C#N)=C2C(C)CC1 (stereo not drawn),9.98

row,SMILES,"hERG current change (%, negative = inhibition) at 10uM [%]"
1,O=C1c2ccccc2NC(c2ccc(F)cc2)N1Cc1ccccc1 (stereo not drawn),-9.65
2,CC(C)(C)c1ccc(OCC(=O)N(Cc2cccs2)C2CCS(=O)(=O)C2)cc1 (stereo not drawn),-54.2
3,O=C(CSc1nn(-c2ccc(F)cc2)c(=S)s1)N1CCN(C(=O)c2ccco2)CC1,-75
4,CC(=O)c1cccc(NC(=O)CCNC(=O)c2ccccc2Cl)c1,11.4
5,CCOc1ccc(-n2c(SCC(N)=O)nnc2-c2cccnc2)cc1,-5.57
6,CCC1CCCCN1c1cc(C)nc2cc(-c3cccc(C)c3)nn12 (stereo not drawn),-1.65
7,COc1cc(C(=O)NCCN2CCOCC2)cc(OC)c1OC,8.25
8,COC(=O)c1ccc(C(=O)OC)c(NC(=O)C2CCCO2)c1 (stereo not drawn),10.5
9,CN1CCN(c2nc3ccccn3c(=O)c2/C=C(\C#N)S(=O)(=O)c2ccccc2)CC1,-24.9
10,Cc1[nH]n(-c2ccccc2)c(=O)c1N=Nc1ccc(C(=O)O)cc1,25.7
11,COC(=O)C1CCN(C(=O)/C=C/c2ccccc2)CC1,4.21
12,CC(=O)Nc1ccccc1C(F)(F)F,21.2
13,O=C(NC1CC1)c1ccc2c(Cl)c3c(nc2c1)CCCC3,-63.7
14,FC(F)(F)c1cccc(-c2noc(CN3CCOCC3)n2)c1,6.74
15,CCOC(=O)c1nn(-c2ccc(C)cc2)c2nc(Nc3ccccc3)cc(=O)n12,21.9
16,CN1CCN(c2ccc(-c3cccc(NC(=O)COc4ccc(Cl)cc4)c3)nn2)CC1,-50.7
17,COc1cccc(OCc2cc(C(=O)N3CCN(c4ccccc4OC)CC3)no2)c1,6.19
18,COc1cccc(OC)c1OCC(O)CN1CCN(c2ccc(F)cc2)CC1.Cl (stereo not drawn),-74.9
19,Cc1ccc(C)c(CN2CCC(CNC(=O)Nc3ccc(Br)cc3F)CC2)c1,-73.4
20,CCc1cc2c(=O)n(CCCOC)c(SCC(=O)Nc3oc(C)c4c(C)n[nH]c(=O)c34)nc2s1,-1.43
21,Cc1ccc(C(=O)NCC(=O)OCCOc2cccc(Cl)c2)cc1,-7.72
22,COC(=O)c1cc(S(=O)(=O)NCC2CCN(Cc3ccc(F)cc3)CC2)c[nH]1,-57

row,SMILES,"hERG current change (%, negative = inhibition) at 10uM [%]"
1,CCCCn1c(CN2CCN(C(=O)c3ccco3)CC2)nc2c1c(=O)n(C)c(=O)n2C,-34.1
2,COc1ccc(/C=C2\CCc3ccccc3C2=O)cc1CN1CCOCC1,-33.6
3,CC(C)NCc1nnc(-c2ccc(Cl)cc2)o1,15.9
4,CCN(CC)S(=O)(=O)c1cccc(-c2nnc(SC(C)C#N)n2Cc2ccccc2)c1 (stereo not drawn),-7.34
5,Cc1ccc(SCCc2cc[n+](CC(=O)c3ccccc3)cc2)cc1,-70.5
6,COCCCNC(=O)c1ccc(OC)c(OC2CCN(C(C)C)CC2)c1,10.3
7,CC1(C)Cc2cccc(OCC(O)CNCc3ccccn3)c2O1.Cl (stereo not drawn),-25.1
8,CC(C)CN(C(=O)COC(=O)c1cccc2ccccc12)c1c(N)n(Cc2ccccc2)c(=O)[nH]c1=O,6.01
9,Cc1ccccc1C(=O)NC1CCN(CC(=O)Nc2ccc3c(c2)OCCO3)CC1,2.93
10,COc1ccccc1N1CCN(C(=O)c2cn(Cc3ccccc3)nc2-c2cccnc2)CC1,-8.12
11,COc1cc(NC(=O)Cc2ccccc2)ccc1NC(=O)c1ccco1,18.5
12,CCOC(=O)CC(=O)CSc1nc(-c2cccnc2)ccc1C#N,17.5
13,O=C1OC(/C=C/c2ccc(Cl)cc2)=NC/1=C/c1ccco1,2.78
14,CCCCN=C1CC(C)(C)CC(=O)/C1=C(/O)CCCN1C(=O)c2ccccc2C1=O,-61.4
15,Cc1ccc(-c2nc(CSCC(=O)NCCN3CCN(Cc4ccccc4)CC3)c(C)o2)cc1,-65.2
16,O=C1CSC(c2ccccc2)N1CCc1ccccc1 (stereo not drawn),1.82
17,Cl.OCCNCc1cc(Br)ccc1OCc1ccc(Cl)cc1,-66.6
18,COc1ccccc1Nc1nc2ccccc2n1C,-3.73
19,CCOC(=O)N1CCN(C(=O)C(NC(=O)c2ccc(CC)cc2)C(C)C)CC1 (stereo not drawn),-19.5
20,COc1ccc2cc(CN(Cc3cccnc3)Cc3nnnn3Cc3ccccc3)c(=O)[nH]c2c1,-74.4
21,c1ccc(Cc2nc3ccccc3[nH]2)cc1,-6.39
22,COc1ccc2ccc(O)c(CN3CCN(S(=O)(=O)c4cc([N+](=O)[O-])ccc4C)CC3)c2c1,-4.29

row,SMILES,"hERG current change (%, negative = inhibition) at 10uM [%]"
1,CN1C(CC(=O)Nc2ccc(Br)cc2)c2ccccc2CC1(C)C (stereo not drawn),-38.2
2,C=CCNC(=O)CCCc1ccccc1,7.65
3,Cl.c1ccc2c(c1)nc1n2CCN1CCN1CCCC1,-3.08
4,CN(C)CCCN(C(=O)c1ccc2c(c1)CCCC2)c1nc2cc3c(cc2s1)OCO3.Cl,-71
5,CCSc1ncnc2c1sc1nc3c(cc12)COC(C)(C)C3,-2.04
6,Cc1onc(-c2c(Cl)cccc2Cl)c1C(=O)N1CCc2ccccc21,-19.9
7,COc1ccc(-c2noc(CN(Cc3nccn3C)C(C)C)n2)cc1,-6.99
8,O=C(c1ccc2c(=O)n3c(nc2c1)CCC3)N1CCN(S(=O)(=O)c2cccc(F)c2)CC1,-4.8
9,CC(=O)c1c(C)[nH]c(C(=O)COC(=O)c2ccc3c(=O)n4c(nc3c2)CCC4)c1C,-0.297
10,N=c1c2c3c(sc2nc2n1CCCCC2)CCCCC3,-53
11,Cc1ccc(Cn2c(Sc3nnc(C)s3)nc3c2c(=O)[nH]c(=O)n3C)cc1,-46.8
12,CCNc1nc(NCC)nc(N/N=C/c2ccc(Br)cc2)n1,-74.6
13,CCOC(=O)C1(CCCc2ccccc2)CCN(C(=O)c2cc(C)nc(C)n2)CC1,-16.4
14,O=C(OCC(=O)N1CCOCC1)c1ccc(N2CCOCC2)c([N+](=O)[O-])c1,19.9
15,NC(=O)C1(N2CCCCC2)CCN(C(=O)c2ccc(C#CC3(O)CCCCC3)cc2)CC1,-6.21
16,CCc1ccc(N2CC(C(=O)OCC(=O)Nc3ccc([N+](=O)[O-])cc3)CC2=O)cc1 (stereo not drawn),-36.9
17,Cc1ccccc1OCC(=O)NCC(C)(C)N1CCOCC1,7.19
18,Cc1nn(C)c(C)c1S(=O)(=O)N(CC(=O)Nc1ccccn1)c1ccc(C(C)C)cc1,-7.4
19,CCN(C(=O)COC(=O)CSc1ccc(F)cc1)c1c(N)n(Cc2ccccc2)c(=O)[nH]c1=O,10.9
20,CC(=O)c1c(C)[nH]c(C(=O)COC(=O)CCCOc2ccccc2)c1C,18.7
21,O=C(c1ccccc1F)N1CCCC(C(=O)N2CCc3ccccc3C2)C1 (stereo not drawn),-8.64
